# Reference: PubChem BioAssay (NCI)
# Where “and” joins values, the source holds several entries; their conditions need not be identical. Identical values can stand only once. Compounds without any hit were thinned out: in the full panel of roughly 83,000, 20% have a hit.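 Growth was measured after 48 h exposure to one concentration of compound in 96-well plates. Values under 10 count as active.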 Unmarked numbers belong to inactive results. Calls of active or inactive are those of the source.
# Tests used:
# Assay in all cases: NCI-60 one-dose screen, 48 h (100 = growth as untreated, 0 = no growth, -100 = all killed)
# Conditions in all cases: 10 µM unless noted
# T-47D breast = test system: T-47D breast
# BT-549 breast = test system: BT-549 breast
# MDA-MB-435 melanoma = test system: MDA-MB-435 melanoma
# SW-620 colon = test system: SW-620 colon
# MCF7 breast = test system: MCF7 breast
# HCT-116 colon = test system: HCT-116 colon
# HCC-2998 colon = test system: HCC-2998 colon
# KM12 colon = test system: KM12 colon
SMILES,growth (T-47D breast),growth (BT-549 breast),growth (MDA-MB-435 melanoma),growth (SW-620 colon),growth (MCF7 breast),growth (HCT-116 colon),growth (HCC-2998 colon),growth (KM12 colon)
CC(Nc1ncnc2ccc(-c3cnc(N)nc3)cc12)c1ccccc1 (stereo not drawn),12.2%,19.9%,50.4%,67.4%,18.5%,33%,43%,54.7%
Cn1cc(-c2nn3cc(-c4ccncc4)nc3s2)c2cc(F)ccc21,41.4%,64.6%,83.2%,68.9%,18.2%,45.7%,91.4%,81.8%
Cc1ccc(C(=O)CSc2nc3ccccc3c(=O)n2C)cc1,76.2%,96.1%,100%,99.2%,78.3%,89.2%,113%,86.7%
CC(=O)OC[C@]12CC[C@@H](C(=O)/C=C/c3cccnc3)[C@@H]1[C@H]1CC[C@@H]3[C@@]4(C)CC[C@H](OC(C)=O)C(C)(C)[C@@H]4CC[C@@]3(C)[C@]1(C)CC2,-16.7% (active),-12.6% (active),-1.17% (active),7.96% (active),-26.8% (active),-61.2% (active),-63.2% (active),18.5%
Cc1cc2nc(C(Cl)Cl)nc(-c3ccc(S(=O)(=O)N(C)C)cc3)n2n1,69.8%,38.5%,47%,18.2%,62.1%,18.2%,47.6%,39.1%
CC[C@H](CC[C@@H](C)[C@H]1CC[C@H]2[C@@H]3CC(=O)C4=CC(=O)/C(=C/c5ccc([N+](=O)[O-])cc5)C[C@]4(C)[C@H]3CC[C@]12C)C(C)C,89.1%,109%,94.4%,110%,84.8%,86.5%,105%,100%
CN1CCN(c2ccc(Nc3nc(NCCCNS(=O)(=O)c4ccccc4)c4sccc4n3)cc2)CC1,36.8%,62.1%,50.6%,52.5%,35.5%,16.7%,60.4%,73.3%
Brc1ccc2[nH]cc(-c3nn4cc(-c5nccs5)nc4s3)c2c1,29.7%,62.6%,12.9%,25.2%,33.9%,-81.7% (active),36.7%,21%
CCCCSC1=C(Cl)CN(c2ccccc2)C1=O,85%,110%,108%,106%,51.5%,104%,105%,93.7%
CN1CCN(Cc2ccc(NC(=O)c3cncc(C#Cc4cnc5ccc(OCC(F)F)nn45)c3)cc2C(F)(F)F)CC1,8.64% (active),-16.6% (active),-92.6% (active),-49.1% (active),-66.6% (active),-84.3% (active),-67% (active),-53.9% (active)
O=C1Nc2cc(Cl)ccc2/C1=C\c1ccc(OCc2ccccc2)cc1,95.7%,101%,99.4%,99.4%,61.6%,97.7%,102%,95.1%
Cn1cc(C2=C(c3coc4cc(Br)ccc34)C(=O)NC2=O)c2ccccc21,70%,82.6%,8.23% (active),42.1%,51.2%,57.4%,104%,80.5%
CC(=O)Nc1cc(N2CCOCC2)c2nc(NC(=O)c3[nH]c(C)c(Cl)c3Cl)sc2c1,46.9%,74.1%,59%,84.4%,67.1%,68.5%,109%,82.4%
CCCCCCCCCC(=O)NC(C)(C)C(=O)N1CCC[C@H]1C(=O)N[C@@H](CC(C)C)C(=O)N[C@@](C)(CC)C(=O)N[C@@H](CCC(N)=O)C(=O)N[C@H](CCC(N)=O)C(=O)NC(C)(C)C(=O)NC(C)(C)C(=O)N[C@@H](CCC(N)=O)C(=O)N[C@H](CC(C)C)C(=O)N[C@H](CO)CC(C)C,-34.9% (active) and -12.9% (active),-84.8% (active) and -76.9% (active),-60.3% (active) and -95.4% (active),-83.6% (active) and -50.6% (active),-83.8% (active) and -76.9% (active),-67.5% (active) and 1.05% (active),-89.2% (active) and -59.5% (active),-89.6% (active) and -89.8% (active)
CCCCN1C(=O)/C(=c2\sc3n(c2=O)C2C(NN=3)N(CC)C(=O)N2CC)c2cc(C)ccc21 (stereo not drawn),93.8%,96.3%,84.5%,95.1%,80%,85.3%,109%,94.1%
COc1ccccc1Cn1cc(C#N)c(N)c1C(=O)c1ccc(Br)cc1,74.1%,103%,94.4%,100%,91.5%,93.9%,103%,96.5%

SMILES,growth (T-47D breast),growth (BT-549 breast),growth (MDA-MB-435 melanoma),growth (SW-620 colon),growth (MCF7 breast),growth (HCT-116 colon),growth (HCC-2998 colon),growth (KM12 colon)
C#CCOc1ccccc1C(OC(=O)c1ccccc1)C(=O)NC(C)(C)C(C)(C)C (stereo not drawn),73.5%,85%,96.2%,96.9%,79.9%,60.5%,96.1%,92.7%
C#Cc1nc(/C=C/C(=O)NO)cs1,67.9%,101%,61.1%,45.8%,62.6%,23.8%,111%,56.3%
CCOP(=O)(OCC)OC[C@]12CC[C@@H](C)[C@H](C)C1C1=CC[C@@H]3[C@@]4(C)CCCNC(C)(C)[C@@H]4CC[C@@]3(C)[C@]1(C)CC2 (stereo partly drawn),38.2%,71.7%,28.4%,-54.7% (active),-59.8% (active),-84.5% (active),-55.1% (active),18.2%
Cc1cc(NS(=O)(=O)c2ccc(NC(=O)CSc3nc4ccccc4c(=O)n3-c3ccccc3)cc2)no1,90%,97.1%,98%,98.9%,91.4%,94.6%,96.9%,94.5%
CC(C)(C)OC(=O)Nc1ccc(-c2cccc(Oc3ccc4nnc(Cl)n4n3)c2)cc1,59.3%,58.8%,83.7%,97.3%,74.8%,43.9%,109%,88.2%
CC1CC(=O)C2=C(C1)Nc1ccc(Br)cc1CC2c1c[nH]c2ccc(Br)cc12 (stereo not drawn),33.4%,64.9%,-18.5% (active),33.5%,16.7%,24.2%,69.6%,28.1%
COc1ccc(-c2nc(C#N)c(N3CCC(S(=O)(=O)N4CCOCC4)CC3)o2)cc1,96.9%,108%,99.3%,95.7%,90.7%,110%,107%,97.1%
Cn1ncc2ncc(-c3ccc4ncc(C#N)c(N5CCc6cc(F)c(Cl)cc65)c4c3)cc21,5.2% (active),37.4%,27.1%,54.4%,9.79% (active),53.1%,46.4%,52.5%
CC(=O)/C(N=Nc1ccc2oc(=O)ccc2c1)=C(\C)O,8.7% (active),33.2%,33.2%,17.6%,25.8%,12.1%,35.7%,19%
O=[N+]([O-])c1ccc(NC(=S)NNC(=S)Nc2ccc(F)cc2)cc1,74.1%,97.1%,91%,91.5%,82%,83.7%,85.5%,80.4%
COc1cccc(N2CCN(C3=C(Cl)C(=O)c4ncccc4C3=O)CC2)c1,-48.1% (active),105%,3.36% (active),14.3%,19.1%,1.4% (active),106%,94.5%
CN(C)c1ccc(/C=N/Nc2nc(N/N=C/c3ccc(N(C)C)cc3)nc(N3CCCCC3)n2)cc1,46%,111%,60.4%,64.2%,31.1%,14.9%,103%,93%
CN1CCN(c2ccc(Nc3nc(NCCCNS(=O)(=O)c4ccc(F)cc4)c4sccc4n3)cc2)CC1,29.8%,65.9%,47.3%,70.1%,31.2%,20.8%,74.3%,65.3%
CNC(=O)c1cc(Oc2ccc3c(c2)sc2nc(-c4ccc(N(C)C)cc4)cn23)ccn1,45.2%,36.5%,-37.8% (active),27.9%,11.2%,8.11% (active),0.825% (active),23.2%
Cc1[nH]c(C(=O)Nc2ccc(C(=O)NCC3CCNCC3)cc2OC(C)C)c(Cl)c1Cl,77.6%,92.6%,72.2%,33.6%,-76.3% (active),33.2%,55.3%,56%
